Here are results for seven molecules from PubChem BioAssay (NCI).

Molecules are shown by their SMILES. Compounds without any hit were thinned out: in the full panel of roughly 83,000, 20% have a hit.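 A percent growth of 40 corresponds to 60% growth inhibition; 0 means no net growth; -100 means all cells died. Active threshold: below 10.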 A number with no mark means an inactive call. Calls of active or inactive are those of the source.

Common to all, as to test: NCI-60 one-dose screen, 48 h (100 = growth as untreated, 0 = no growth, -100 = all killed)
Common to all, as to details: 10 µM unless noted

Assay [1] concerns NCI-H23 lung.
In assay [2] the test system is NCI-H226 lung.
Assay [3] deals with NCI-H322M lung.
In assay [4] the test system is HOP-62 NSCLC.
In assay [5] the test system is NCI-H460 lung.
Assay [6] has as its system HOP-92 NSCLC.
The subject of assay [7] is NCI-H522 lung.
In assay [8] the test system is A549/ATCC NSCLC.
Assay [9] deals with 786-0 renal.
The subject of assay [10] is COLO 205 colon.
Assay [11] concerns DU-145 prostate.
In assay [12] the test system is K-562 leukemia.
In assay [13] the test system is MALME-3M melanoma.
For assay [14], the system named is MDA-MB-231 breast.
For assay [15], the system named is RXF 393 renal.
Assay [16] deals with SF-268 CNS.
The subject of assay [17] is SF-295 CNS.
The subject of assay [18] is SF-539 CNS.
The test system of assay [19] is UACC-257 melanoma.

For the molecule `C=C(C)[C@@H]1CC[C@]2(C)[C@H](CC=C3[C@@H]4CC(C)(C)CC[C@]4(C(=O)OC)CC[C@]32C)[C@@]1(C)CC/C(N)=N/O`, the growth in [1] was 8.68% (active); in [2], 2.13% (active); in assay [3], 85.6%; in assay [4], 79.3%; in assay [5], 74.9%; in [6], 45.9%. Also, the growth in assay [7] is 33.5%; in assay [8], -28.8% (active); in assay [9], 66.6%; in [10], 35.6%; in [11], 75.1%; in assay [12], 23.9%. Moreover, the growth in [13] is 58.9%; in assay [14], 66.1%; in [15] it was -49.4% (active); in assay [16] it was 67.9%; in [17], 33.6%; in [18], 65.3%. For the same molecule, the growth in assay [19] was -32.1% (active).
Consider `CN1CCN(CCOc2ccc(-c3cnc4c(-c5cccc(F)c5)cnn4c3)cc2)CC1`, for which the growth in assay [1] was 62.6%; in [2] it was 109%; in assay [3], 89.8%; in assay [4], 90%; in [5] it was 1.99% (active); in [6], 24.8%. The growth in [7] was 82%; in assay [8], 49.4%; in [9], 57%; in assay [10], 32.4%; in [11], 71.8%; in assay [12], -33.6% (active). For the same molecule, the growth was 60.6% in assay [13]; 47.7% in [14]; 66.3% in assay [15]; 80.4% in assay [16]; 79.6% in assay [17]; 70.6% in [18]. In [19], the growth is 67.1%.
With `COc1ccccc1-n1cnc(N)c1C(=O)c1cc(OC)c(OC)c(OC)c1`, the growth was 70% in assay [1]; 56.7% in [2]; 81.4% in assay [3]; 52.8% in [4]; 14.5% in assay [5]; 70.3% in assay [6]. The growth was 1.87% (active) in assay [7]; 47.9% in assay [8]; 37.9% in assay [9]; 66.1% in [10]; 73.9% in assay [11]; 22% in assay [12]. Moreover, the growth in [13] is 50.1%; in [14], 64.8%; in assay [15], 33%; in assay [16] it was 38.5%; in assay [17], 24.9%; in assay [18] it was 35.6%. Further, the growth in [19] is 59.8%.
Consider `Cn1cc(-c2csc(-c3cn(CCNC(=O)OC(C)(C)C)c4ccccc34)n2)c2cccnc21`, for which the growth in assay [1] is 65.7%; in [2], 55.9%; in assay [3], 90.1%; in [4], 72.5%; in assay [5] it was 92.6%; in assay [6] it was 56.6%. Besides, the growth is 52.6% in [7]; 78.8% in assay [8]; 93.6% in assay [9]; 73.3% in [10]; 101% in assay [11]; 56.2% in assay [12]. For the same molecule, the growth was 82.8% in assay [13]; 82.9% in assay [14]; 105% in [15]; 90.5% in assay [16]; 97.7% in assay [17]; 93.1% in assay [18]. For the same molecule, the growth in [19] is 92.2%.
On to `Clc1ccccc1-c1nc(Nc2nc3ccccc3s2)nc(C(Cl)(Cl)Cl)n1`, for which the growth in [1] is 76.4%; in [2] it was 95%; in [3] it was 24.6%; in assay [4], 40.5%; in assay [5], 1.36% (active); in [6] it was 55.6%. The growth in assay [7] is 88.4%; in assay [8], 18%; in assay [9], 75.8%; in assay [10], 10.9%; in [11] it was 15.9%; in assay [12], 50.8%. Further, the growth in assay [13] was 79.6%; in [14] it was 14.5%; in assay [15], 16.7%; in [16], 81.7%; in assay [17], 37.8%; in assay [18], 32.8%. In addition, the growth in assay [19] was 83.9%.
Consider `Cn1cc(-c2csc(-c3cn(CCCN4CCCCC4)c4ccc(Br)cc34)n2)c2cccnc21`, for which the growth in assay [1] is 43.3%; in assay [2] it was 75.9%; in [3] it was 49.7%; in [4], -56.5% (active); in [5], -66.8% (active); in assay [6], 31.5%. Besides, the growth in assay [7] is 11.7%; in assay [8], -49% (active); in [9] it was -75.9% (active); in assay [10] it was -79.5% (active); in [11], -26.5% (active); in assay [12], -63.6% (active). In addition, the growth in [13] was -25.7% (active); in [14], -50.7% (active); in assay [15], 23.3%; in assay [16], 46.1%; in [17], 31.8%; in [18], -73% (active). Also, in assay [19], the growth is 68.1%.
As for `CC(=O)OC[C@]12CC[C@@H](/C(C)=N/O)[C@@H]1[C@H]1CC[C@@H]3[C@@]4(C)CCCNC(C)(C)[C@@H]4CC[C@@]3(C)[C@]1(C)CC2`, the growth in assay [1] is 86.2%; in assay [2] it was 88.5%; in assay [3], 90.7%; in [4], 85.2%; in assay [5], 84.5%; in assay [6] it was 66.9%. Further, the growth in assay [7] was 83.8%; in assay [8], 64.6%; in [9], 73.5%; in assay [10], 75.8%; in assay [11], 77.3%; in assay [12] it was 41.3%. Also, the growth in [13] was 89.2%; in [14], 82.7%; in assay [15] it was 71.2%; in assay [16], 62.8%; in assay [17], 84.5%; in assay [18], 79.5%. Moreover, in assay [19], the growth was 81.4%.
